The assay in a line: general mammalian cell viability loss – inhibitor set, cherry-pick, set 2, cytotoxicity control for miR-122 modulator project, dose response (AID 720697).

From PubChem BioAssay AID720697 (Broad Institute, 2013) come the findings set out here.

Results with a measured potency or affinity are listed apart. Results filed as inconclusive are left out. Calls of active or inactive are those of the source.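 Rule for the calls: active = signal loss with fitted half-maximal concentration at or below twice the top valid tested dose in every test run; inconclusive = runs disagree, flat 30 to 70% signal loss, or poor fit; inactive = all runs flat, opposite direction, or potency beyond limit.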

Take `COc1ccc(C2SCC(=O)Nc3c2c(=O)[nH]n3C2CCCCCC2)cc1` (configuration not stated): the compound was called inactive.
The result for `COc1ccc2c(c1)c(CCN)c(C)n2Cc1ccccc1` reads “inactive”.
